HCMV inh = qHTS Assay for inhibitors of the human cytomegalovirus (HCMV); AID 1259415, 2018; activity change, negative = inhibition, % at 57.5 µM; HFF cells, HCMV-luciferase reporter, 72 h; hits give low values; actives 4.5% (n = 410,000); in the data active = activity change below about -60%; inconclusive = no clear call, values can overlap the other calls; inactive = above about -39%
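After 16 h attachment at 37C, HFF cells received test compound and HCMV-luciferase (1 PFU/cell); reporter luminescence read 72 h later, data normalized against buffer-only and known inhibitor Salinomycin.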
Lassa entry inh = qHTS for Inhibitors of binding or entry into cells for Lassa Virus; Lassa virus pseudotype entry inhibition, cell reporter; Potency, µM (doses to about 37.9 µM), for inactives: top-dose activity change, negative = inhibition, hits mostly inhibitors; actives 1.2% (n = 300,000); calls by dose curve; tested in HEK293 cells; also: potency is read from the fitted curve at half-maximal effect; nearly all actives have a fitted effect of over 50% in size
FMDV inh = High Throughput Screening for Foot and Mouth Disease Virus Antivirals. AID 1159524, 2015. FMDV antiviral cell-based qHTS. Potency, µM (highest dose often 57.9 µM), for inactives: at the top dose activity change, negative = inhibition, actives largely listed as inhibitors. actives 1.2% (n = 410,000); calls by dose curve; tested in HEK293T cells; also: read-out not given here; potency is read from the fitted curve at half-maximal effect; nearly all actives have a fitted effect of over 45% in size
MARV entry inh = qHTS for inhibitors of binding or entry into cells for Marburg Virus; AID 540276, 2011; Marburg virus pseudotyped entry inhibition, cell reporter; actives 1.8% (n = 300,000); Potency, µM (titrated, usually from 37.8 µM), inactives show top-dose activity change, negative = inhibition, hits mostly inhibitors; calls by dose curve; tested in HEK293 cells; also: potency is read from the fitted curve at half-maximal effect
HCV inh = qHTS Assay for Inhibitors of Hepatitis C Virus (HCV) | Huh7.5.1 HCVcc-Cre infection, luciferase reporter, 44 h | Potency, µM (doses to about 41.8 µM), for the others: top-dose activity change, negative = inhibition, usual class: inhibitors | actives 3.4% (n = 340,000) | AID 651820, 2012; active = well fitted inhibition curve with a large enough effect; inconclusive = small, poorly fitted or top-dose-only effect, or another doubt; inactive = no such curve, though single readings can be large or run the other way; also: potency is read from the fitted curve at half-maximal effect
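Seed cells (1,000/well) for 4 h; treat with compound and infect with HCVcc-Cre, moi about 0.5. Incubate 44 h, then detect luciferase activity.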
Starred values were filed as active, the others as inactive; ? = inconclusive; · = no result given; ! = not confirmed by another sample; [ ] = another dose, or the depositor's remark. The list is not random: actives were taken first. Their share in the collection is about 7.9%. % is scaled to controls: 0 for no effect and ±100 for the full control effect.

SMILES	HCMV inh	Lassa entry inh	FMDV inh	MARV entry inh	HCV inh
COC(=O)c1ccc(NC(=O)COc2ccc(C3C(C#N)=C(N)Oc4c3ccc3ccccc43)cc2OC)cc1 (stereo not drawn)	17	?	-6%	-27%	?
CCN(CC)c1nc(-c2ccc(C(C)(C)C)cc2)nc2ccccc12	-15	13µM*	?	·	·
Cc1ccccc1OCC(=O)Nc1ccc(NC(=O)c2ccco2)cc1	-80*	?	-1%	-23%	?
Cc1cccc(OCC(=O)Nc2c(C(=O)N3CCN(c4ccccc4)CC3)oc3ccccc23)c1	-33	-11%[46.1 µM]	47%	1%[46.1 µM]	·
COc1ccc(C2=NN(C)C(=NCc3ccccc3)SC2)cc1	-13	0%	19%	1%	7.9µM*
COc1ccc(OCC(=O)Nc2ccc(S(=O)(=O)N3CCCCC3)cc2)cc1	23	-5%	-2%	5%	-3%
CC(=O)N1CCSc2ccc(S(=O)(=O)Nc3cccc(C)c3)cc21	?	·	-22%	·	14µM*
CCCNC(=O)c1cc2c3ccccc3n(C)c2s1	76	?	4%	-22%	?
COc1ccc2oc(C(=O)NCCc3ccccc3)c(C)c2c1	-19	0.89µM*	-50%	?	6%
c1csc(CNc2nc(CN3CCCC(c4nc5ccccc5o4)C3)nc3ccccc23)c1 (stereo not drawn)	·	·	8%	·	·
C[N+](C)(C)CC1CCCC(C[N+](C)(C)C)C1=O (stereo not drawn)	-28	?	?	10µM*	2.2µM*
CC1(c2nnc(-c3ccccc3)o2)CC(c2ccc([N+](=O)[O-])cc2)=NO1 (stereo not drawn)	-68*	·	-11%	·	?
COCCNC(=O)c1ccc2c(=O)n(Cc3ccco3)c(SCC(=O)Nc3ccc(OC)cc3OC)nc2c1	?	·	-24%	·	?
Cc1ccc(S(=O)Cc2ccc(C(=O)NCc3ccc(OC(C)C)cc3)o2)cc1 (stereo not drawn)	-19	?	-16%	·	·
COc1ccc(/C=C/C(=O)Nc2cccc(F)c2)cc1S(=O)(=O)N1CCOCC1	?	5.6µM*	35µM*	?	10µM*
COc1cccc(/C=N/n2c(SC)nnc2-c2ccccc2)c1OC	-29	11µM*	?	?	-5%
COc1ccc(CN2CCN(c3ncnc4sc5c(c34)CCCC5)CC2)cc1F	-70*	-4%[46.1 µM]	?	7%[46.1 µM]	·
COc1ccc(-n2nnc(-c3nsc(NC(=O)c4cccc(C)c4)n3)c2C)cc1OC	-100*	-4%[46.1 µM]	?	·	·
COc1c(C)cc(C(=O)C2CCCN(Cc3cccc(O)c3)C2)cc1C (stereo not drawn)	15	·	0%	·	13µM*
O=C(c1c[nH]cc1-c1ccccc1)c1cccc2ccccc12	6	-16%	-21%	12µM*	-26%
O=C1C=C(NCCc2cc(Br)c(O)c(Br)c2)C(=O)c2ncccc21	-100*	2.8µM*	10µM*	?	?
CCCC[n+]1ccn(C2=C([O-])c3ccccc3C(=O)/C2=N\S(=O)(=O)c2ccc(Cl)cc2)c1	-73*	·	-15%	·	?
COC(=O)c1cc(OC)c(OC)cc1NCC(=O)Nc1cccc(C(F)(F)F)c1	?	-11%	?	10µM*	?
O=C(COc1ccc2ccccc2c1Br)Nc1cccnc1	-16	·	-12%	·	?
COc1cc2oc3cc(C#Cc4ccc(N)cc4)ccc3c(=O)c2cc1OC	-4	·	?	·	?
SMILES	HCMV inh	Lassa entry inh	FMDV inh	MARV entry inh	HCV inh
O=C(CCCc1ccccc1)NCCN1CCOCC1	-100*	2%	16%	24%	20%
Cn1c(C(=O)NCc2ccccc2Cl)cc2sc(Cl)cc21	-62*	·	12%	3.2µM*	·
c1ccc2c(Nc3ccc4c(c3)OCCO4)c3c(nc2c1)CCCC3	-73*	7.9µM*	-19%	?	?
COc1ccc(/C=C2/Sc3ccc(C(=O)NCCN4CCCCCC4)cc3NC2=O)cc1	-112*	·	-6%	·	?
Cc1ccc(S(=O)(=O)N2CCOCC2)cc1C(=O)N(C)CCOc1ccc(Cl)cc1	-33	?	?	?	?
CCn1c(O)c(/C=N/NC(=O)c2ccccc2)c(=O)[nH]c1=S	-63*	·	11%	·	12%
C=CCn1c(SCc2csc(C)n2)nc2sc3c(c2c1=O)CCCC3	-22	5µM*	?	?	?
O=c1cnnc(N/N=C/c2ccccn2)[nH]1	-32	·	-18%	·	6.3µM*
CC(=O)c1ccc(S(=O)(=O)Nc2cccc(S(=O)(=O)NC3=NCCC3)c2)cc1	-15	28%	19%	?	-4%
O=C(CN1C(=O)COc2ccc(S(=O)(=O)N3CCCC3)cc21)NCCc1ccc(Cl)cc1	-73*	3%[46.1 µM]	8%	·	·
O=[N+]([O-])c1cc(-c2nnc(Nc3ccc(O)cc3)c3ccccc23)ccc1N1CCOCC1	-69*	?	20µM*	?	?
Clc1ccc(-n2cccc2CN2CCOc3ccc(CN4CCOCC4)cc3C2)nc1	·	·	-6%	·	·
CCOc1ccccc1NC(=O)/C=C/c1ccc(S(=O)(=O)N2CCOCC2)cc1	-5	?	-8%	-7%	10µM*
CCOc1ccc(/C=N/NS(=O)(=O)c2ccc(C)cc2)cc1OC	19	·	0%	·	3%
Cc1cccc(NCc2nc3ccccc3n2CCOc2ccccc2C)c1	-34	-23%[46.1 µM]	8%	?	·
Cc1ccccc1OCC(O)Cn1c(=N)n(CCN2CCCCC2)c2ccccc21 (stereo not drawn)	-92*	?	?	?	·
O=C(CSc1ncnc2ccccc12)c1cccs1	1	?	-39%	?	3%
COc1ccc(CNC(=O)c2ccc3c(c2)CCN3S(=O)(=O)c2ccc(C)cc2)cc1	-18	-27%[46.1 µM]	-21%	?	·
CC(=O)NC1CCCc2c1cnn2-c1ccc(C(C)(C)C)cc1 (stereo not drawn)	-28	-23%	-20%	7%	10µM*
Cc1cc2ccccc2n1CCNC(=O)c1ccccc1	?	7.9µM*	?	?	16%
COC(=O)c1ccc(CN2CCC3(CCC(CNC(=O)c4ccco4)O3)CC2)cc1 (stereo not drawn)	·	·	3%	·	·
CNCCNC[C@H](Cc1cccc2ccccc12)NCCc1ccccc1	-100*	·	-20%	·	?
CC(C)c1ccc(NC(=O)c2cc3c(=O)oc4ccccc4c3s2)cc1	?	3%[46.1 µM]	8%	?	·
Cn1cnc([N+](=O)[O-])c1Sc1nc(N)nc2c1ncn2C1CC(O)C(CO)O1 (stereo not drawn)	-82*	?	?	?	?
Cc1ccc(C)c(NS(=O)(=O)c2cc(C(=O)NCc3ccco3)ccc2C)c1	-19	?	40%	-18%	?
COc1cc2c(cc1OC)CN(C(=O)c1cc(COc3ccccc3SC)on1)CC2	-35	·	?	·	·
CC(=O)OC[C@H]1O[C@@H](ON=C(C)CCC(=O)OC[C@H]2O[C@H](C#Cc3ccccc3)C=C[C@H]2Oc2ccc(C)cc2)[C@H](OC(C)=O)[C@@H](OC(C)=O)[C@H]1OC(C)=O	·	·	·	9%[14.2 µM]	·
Fc1cccc(-c2oncc2-c2nnnn2-c2ccc(Cl)cc2)c1	-67*	-15%	-14%	-2%	6%
COc1ccc2c(c1)-c1nc(N)sc1CC2	?	17%[46.1 µM]	27%	-2%[46.1 µM]	?
COc1ccccc1-n1cnc2c(c1=O)c1nc3ccccc3nc1n2CCc1ccccc1	?	17%	-28%	20%	4%

Screening data deposited in PubChem BioAssay by National Center for Advancing Translational Sciences (NCATS).
